Hits are enriched below; roughly 2.9% of the tested compounds scored in any of these assays.
DRD3 antagonist – qHTS of D3 Dopamine Receptor Antagonist: qHTS; max response, negative = inhibition, %; D3R cells, DiscoveRx beta-arrestin luminescence, antagonist mode; hits give low values; hit rate 2.5% among 360,000; AID 652054, 2013; D(3) dopamine receptor (Homo sapiens), P35462; in the data active means max response below about -50%; inconclusive means no clear call, values can overlap the other calls; further: on the % scale 0 is the no-effect control and ±100 the full control effect
Target sequence (P35462 whole entry, looked up): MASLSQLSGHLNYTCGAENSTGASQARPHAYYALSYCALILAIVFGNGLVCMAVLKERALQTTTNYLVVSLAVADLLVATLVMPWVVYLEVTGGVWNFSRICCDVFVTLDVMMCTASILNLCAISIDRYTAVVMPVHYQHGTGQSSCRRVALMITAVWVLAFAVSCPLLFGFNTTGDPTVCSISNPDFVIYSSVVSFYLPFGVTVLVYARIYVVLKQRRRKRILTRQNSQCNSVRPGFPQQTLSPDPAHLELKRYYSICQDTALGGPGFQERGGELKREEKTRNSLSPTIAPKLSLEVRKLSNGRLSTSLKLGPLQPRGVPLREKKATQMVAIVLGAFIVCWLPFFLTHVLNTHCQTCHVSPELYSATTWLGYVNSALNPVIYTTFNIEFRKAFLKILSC
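Cells plated overnight at 1500 cells/well, then exposed to library compounds with dopamine controls for 90 minutes at 37 degrees C. DiscoveRx reagent added for 30–60 minutes at room temperature; luminescence read, quantitative HTS format.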
TSHR antag – Antagonists of the Thyroid Stimulating Hormone Receptor: HTS campaign. TSHR-expressing cells, TSH-stimulated cAMP HTRF, 2 h; hits give low values. Thyrotropin receptor (Homo sapiens), P16473. activity change, negative = inhibition, % at 11.5 µM. AID 504810, 2011. hit rate 0.2% among 330,000;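 active means activity change below a set negative limit, meaning inhibition stronger than a set level, cut at about -70% in these data; inconclusive means activity change between two set negative limits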; further: on the % scale 0 is the no-effect control and ±100 the full control effect
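Inhibition of cAMP made by TSHR-expressing cells under TSH stimulation (4nM final, EC80; 2 h, 37 deg C) is quantified with a one-step lysis HTRF kit, anti-cAMP cryptate versus cAMP-d2.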
B2AR arrestin – qHTS assay of beta-arrestin-biased ligands of beta2-adrenergic receptor | Beta-2 adrenergic receptor (Homo sapiens), P07550 | Potency, µM (titrated, usually from 46.1 µM), inactives show at the top dose activation, usual class: activators | hit rate 0.02% among 330,000 | beta-arrestin recruitment to beta2AR, cell-based reporter; active means well fitted activation curve with a large enough effect; inconclusive means small, poorly fitted or top-dose-only effect;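 further: potency means the concentration at half of the fitted maximal effect; 0% = DMSO controls and full agonism = EC100 isoproterenol or metaproterenol; nearly all actives have a fitted effect of over 65% in size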
DRD3 agonist – qHTS of D3 Dopamine Receptor Agonist: qHTS | D(3) dopamine receptor (Homo sapiens), P35462 | D3R DiscoveRx beta-arrestin cells, luminescence, 90 min | max activation, % | hit rate 0.58% among 410,000 | AID 652048, 2013; in the data active means max activation above about 30%; further: 0% is about no effect
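Cells at 1500/well, incubated overnight, then treated with pinned compounds (dopamine as control) for 90 min at 37 degrees C. DiscoveRx reagent added for 30 - 60 minutes at room temperature; luminescence read.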
Active calls of the source: *.

For c1ccc2[nH]ccc2c1 the results were DRD3 agonist 50*.
Screening COc1cccc(NC(=O)c2ccc(CN3CCc4ccccc4C3)cc2)c1 returned DRD3 antagonist -102*, TSHR antag -5, B2AR arrestin 0% and DRD3 agonist -17.
`CC(C)CCn1nnc2sc(-c3ccccc3)cc2c1=O` gave DRD3 agonist 3.
CCC(=O)N1CCc2cc(Br)cc(S(=O)(=O)CCC(=O)N(C)c3cccc(C)c3)c21 was read as TSHR antag -7, B2AR arrestin 0% and DRD3 agonist 8.
Cc1onc(-c2c(Cl)cccc2Cl)c1C(=O)NCCCN1CCOCC1 was read as DRD3 antagonist 1 and DRD3 agonist -22.
For CCOC(=O)c1c(NC(=O)C2CCCCC2)sc2c1CCN(C(C)C)C2 the results were DRD3 antagonist -60*, TSHR antag 9, B2AR arrestin 3% and DRD3 agonist -12.
Screening Oc1c(Cl)cc(Cl)cc1/C=N/c1nc(-c2ccc(Cl)cc2)cs1 returned DRD3 antagonist -82*, TSHR antag -6, B2AR arrestin -1% and DRD3 agonist -12.
CCOC(=O)c1oc2cc(O)ccc2c(=O)c1-c1ccccc1OC was read as DRD3 antagonist -61*, TSHR antag 13, B2AR arrestin -1% and DRD3 agonist -15.
For CN(CCC(=O)Nc1ccc2c(c1)OCO2)Cc1ccccc1 the results were DRD3 antagonist -73*, TSHR antag 6, B2AR arrestin 0% and DRD3 agonist -31.
`O=C(CSc1nnc(-c2ccco2)c(-c2ccco2)n1)Nc1ccccc1` gave DRD3 antagonist 42, TSHR antag -3, B2AR arrestin 0% and DRD3 agonist -13.
Screening C[C@@H]1CN([C@@H](C)CO)C(=O)c2cccc(NC(=O)Nc3ccc(F)cc3)c2O[C@@H]1CN(C)Cc1ccc(Oc2ccccc2)cc1 returned DRD3 antagonist -71*, TSHR antag 7, B2AR arrestin 0% and DRD3 agonist -14.
`CN(CCOC(=O)c1ccc2c(c1)OCCO2)C(C)(C)C` gave DRD3 antagonist 10, TSHR antag 10, B2AR arrestin 0% and DRD3 agonist -8.
Screening N#C/C(=C\c1c(Cl)cccc1Cl)c1nc2ccccc2o1 returned DRD3 antagonist inconclusive, TSHR antag 2, B2AR arrestin 23µM* and DRD3 agonist -19.
CCOC(=O)[C@@H]1[C@H]2COc3cc(OC)ccc3[C@H]2N2C(=O)N(c3ccc(Cl)cc3)C(=O)[C@]12C was read as DRD3 antagonist 13, TSHR antag -9, B2AR arrestin 0% and DRD3 agonist 1.
O=c1[nH]c(=S)[nH]c2nc(-c3ccccc3)cnc12 was read as DRD3 antagonist -20 and DRD3 agonist -3.
Cc1ccc(NC(=S)N(CCCN2CCN(C)CC2)Cc2cccs2)cc1C was read as DRD3 antagonist -23, TSHR antag 3, B2AR arrestin 0% and DRD3 agonist -34.
`O=C(C1CCN(S(=O)(=O)c2cccc3cccnc23)CC1)N1CCCC1` gave DRD3 antagonist -79*, TSHR antag 14, B2AR arrestin -4% and DRD3 agonist -13.
For Cc1cccc(N2CCN(C(=O)c3ccc(NC(=O)c4nsc5ccccc45)cc3)CC2)c1C the results were DRD3 agonist 3.
For COc1ccc(CC2(CO)CCN(Cc3cnn(-c4ccccc4)c3)CC2)cc1 the results were DRD3 antagonist inconclusive, TSHR antag 11, B2AR arrestin 0% and DRD3 agonist -19.
Screening Nc1cc(C(=O)O)c(N)c2c1C(=O)c1ccccc1C2=O returned DRD3 antagonist -55*, TSHR antag -50, B2AR arrestin -1% and DRD3 agonist -8.
`CCOc1ccc(CNC(=O)c2cccn2-c2nnc(N3CCCCC3)s2)cc1OC` gave DRD3 agonist -12.
Screening CCC1CN(C(=O)Nc2ccccc2C(F)(F)F)c2ccccc2O1 (stereo not given) returned DRD3 agonist -2.
For Cc1ccc(S(=O)(=O)CCC(=O)Nc2ccc(OC(F)(F)F)cc2)cc1 the results were DRD3 agonist 3.
Screening COC1=C(C)C(=O)C2=C(C1=O)C1C3CC4=C(C(=O)C(OC)=C(C)C4=O)C(CNC(=O)C(C)=O)N3C(C#N)C(C2)N1C (stereo not given) returned DRD3 antagonist -57* and DRD3 agonist -21.
Screening COc1cccc(NC(=O)c2ccc(NCCCN3CCC(C)CC3)c([N+](=O)[O-])c2)c1 returned DRD3 antagonist -54*, TSHR antag -1, B2AR arrestin 0% and DRD3 agonist -20.
Cc1cccc(C)c1-n1nnnc1C(C1CC1)N1CCN(C/C=C/c2ccccc2)CC1 (stereo not given) was read as DRD3 antagonist -79* and DRD3 agonist 1.
For COc1ccc(OCC(=O)c2c(O)c3ccccc3oc2=O)cc1 the results were DRD3 antagonist -114*, TSHR antag -9, B2AR arrestin -1% and DRD3 agonist 14.
Screening CC(CC(=O)Nc1ccc2c(c1)c(=O)n(C)n2-c1ccccc1)c1ccccc1 (stereo not given) returned DRD3 antagonist -78* and DRD3 agonist -18.
`Cc1ccc(Cl)cc1N1CCN(C(=O)Cc2c(C(=O)O)c(C)cn2C)CC1` gave DRD3 agonist -14.
For CCC(=O)N1c2ccccc2CC1C(=O)NCCc1ccccc1 (stereo not given) the results were DRD3 agonist -5.
For Cc1cccc(NC(=S)NNc2ncc(C(F)(F)F)cc2Cl)c1 the results were DRD3 antagonist -64*, TSHR antag -1, B2AR arrestin -1% and DRD3 agonist -15.
`COc1cc(-c2nn3c(Cc4ccccc4)nnc3s2)cc(OC)c1OC` gave DRD3 antagonist 12, TSHR antag -1, B2AR arrestin 0% and DRD3 agonist 31*.
`Cc1ccc(C(CNC(=O)c2ccco2)N2CCN(C)CC2)cc1` (stereo not given) gave DRD3 antagonist -57*, TSHR antag 5, B2AR arrestin 0% and DRD3 agonist -9.
Screening CCOc1cc(CNc2ccc(N(C)C)cc2)cc(Br)c1OCC(=O)NC(C)(C)C returned DRD3 antagonist 14, TSHR antag -76*, B2AR arrestin 0% and DRD3 agonist -5.
`CCc1ccc(OCC(=O)Nc2ncn[nH]2)c(Br)c1` gave DRD3 agonist -23.
`Cc1ccc(NC(=O)Cn2cnc3sc(C(=O)O)c(C)c3c2=O)cc1Cl` gave DRD3 agonist 1.
